# Data reported in PubChem BioAssay (NCI).
# Compounds without any hit were thinned out: in the full panel of roughly 83,000, 20% have a hit.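 Values shown are percent growth following 48 h exposure of cells in 96-well plates to a single concentration of compound; below 10 was considered active.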 Active and inactive are the calls of the source.
# System: HL-60(TB) leukemia
# Assay: NCI-60 one-dose screen, 48 h (100 = growth as untreated, 0 = no growth, -100 = all killed)
# Conditions: 10 µM unless noted
row,Structure (SMILES),growth
1,C#CCN1C(=O)/C(=c2\sc3n(c2=O)NC2C(N=3)N(CC)C(=O)N2CC)c2ccccc21 (stereo not given),-34.3% (active)
2,O=c1ccc2nc(C(F)(F)F)nn(-c3ccccc3)c-2c1,-36.6% (active)
3,CCN1CCC(CCOC)(CN2c3ccccc3Sc3ccc(Cl)cc32)C1 (stereo not given),58.5% (inactive)
4,O=C1NC(=O)/C(=C\c2ccco2)S1,74.2% (inactive)
5,Cc1cc(=O)[nH]c(/C(=N/Nc2ccccc2)C(=O)c2ccc(Cl)cc2)n1,50.7% (inactive)
6,COc1ccc(-n2c(SCc3cc(OC)c(OC)c(OC)c3)nc3ccc(C)cc3c2=O)c(OC)c1,-44.3% (active)
7,CN(CCCN(C)CCC1CCCCC1)CCC1CCCCC1,116% (inactive)
8,Cc1ccc(Nc2nccc(N(C)c3ccc4c(C)n(C)nc4c3)n2)cc1S(N)(=O)=O,5.08% (active)
9,CCC(=O)Oc1ccc(OC)cc1,82.6% (inactive)
10,CCOC(=O)C1C(=O)OC2CCCCC21 (stereo not given),98.5% (inactive)
11,N#Cc1nn(-c2ccccn2)c(N)c1C#N,96.1% (inactive)
12,CCCCC[C@H](O)C/C=C1/C(=O)C=C[C@@H]1C/C=C\CCCC(=O)O,90.7% (inactive)
13,C/C(=N\NC(=O)CSc1nc2ccccc2c(=O)n1CCc1ccc(S(N)(=O)=O)cc1)c1ccc(Br)cc1,66.3% (inactive)
14,COc1cc(NCCCCCNC(C)(C)C)c2ncccc2c1,128% (inactive)
15,CC(C)(C)c1cc(Br)cc(C(C)(C)C)c1O,94.1% (inactive)
16,CCN(CC)c1cc(N)c(Cc2c(N)cc(N(CC)CC)cc2Cl)c(Cl)c1,-8.28% (active)
17,CCN(CC)CCOc1ccccc1-n1c(C)ccc1-c1ccccc1,22.4% (inactive)
18,CC(C)(C)c1cc(C(=O)Nc2cc3ccccc3cc2C(=O)NCCN)cc(C(C)(C)C)c1,-68.9% (active)
19,C=C1C(=O)O[C@H]2[C@H]1CC/C(COC(=O)NCc1ccc(Cn3c(=O)sn(-c4ccc(C#N)cc4)c3=O)cc1)=C\CC[C@@]1(C)O[C@@H]21,-13.1% (active)
20,COc1cc2c(Oc3ccc(NC(=O)C4(C(=O)Nc5ccc(F)cc5)CC4)cc3F)ccnc2cc1OCCCN1CCOCC1,-21.4% (active)
21,O=c1c2cccc3c(Nc4c(F)cccc4F)ccc(c32)c2nc3ccccc3n12,85.9% (inactive)
22,O=S(=O)(Nc1ccc(F)cc1)c1ccc(-c2cnc(C3CC3)o2)cc1,-28.1% (active)
23,CCCC(NC(=O)OCc1ccccc1)C(=O)O (stereo not given),44.9% (inactive)
24,CCC1NC(=O)C(NC(=O)c2ncccc2O)C(C)OC(=O)C(c2ccccc2)NC(=O)C2CC(=O)CCN2C(=O)C(Cc2ccc(N(C)C)cc2)N(C)C(=O)C2CCCN2C1=O (stereo not given) (tested in a mixture with another compound),42.5% (inactive)
25,NC(=O)c1cnc(Nc2cccc(N)c2)nc1NCCCNC(=O)C1CCC1,55.2% (inactive)
